According to PMC12820563, “FoxP3 forms a head-to-head dimer in vivo and stabilizes its multimerization on adjacent microsatellites”:
Whole data set: some 16,000 sequences, median “rpm ratio (pull-down/input)” near 0.5, cut for the highest 2% near 5.5. This excerpt belongs to a sample that is enriched for the highest values.

Molecular target: T1, MBP-FoxP3dN (Mus musculus, UniProt Q99JB6 188-423)
T1 sequence: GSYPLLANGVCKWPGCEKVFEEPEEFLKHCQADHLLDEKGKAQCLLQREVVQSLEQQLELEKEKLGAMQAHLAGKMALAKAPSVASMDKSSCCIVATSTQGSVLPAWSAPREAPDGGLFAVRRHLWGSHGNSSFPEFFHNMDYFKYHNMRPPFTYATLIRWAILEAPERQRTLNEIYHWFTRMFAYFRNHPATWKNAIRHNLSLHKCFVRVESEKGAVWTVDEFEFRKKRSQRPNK
Test: PD-seq (MBP pull-down with sequencing); 20 mM Tris-HCl pH 7.5, 100 mM NaCl, 1.5 mM MgCl2, 0.4 uM protein, 0.1 uM dsDNA library, 30 min, room temperature, amylose pull-down; high values mean tight binding
Conditions: protein: recombinant; tags: His6-MBP; chain copies: 2; dsDNA, one strand shown
How it was run: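 The N-terminus-lacking fragment of mouse FoxP3 or FoxP1 carried a His6-MBP tag and was expressed in E. coli. At 0.4 µM it was incubated with 0.1 µM Klenow-filled degenerate double-stranded DNA library for 30 min at room temperature in Tris pH 7.5 buffer with NaCl and MgCl2, and complexes were caught on amylose resin, washed three times, released with proteinase K, PCR-barcoded and Illumina-sequenced. Binding is reads-per-million enrichment of pull-down over input with replicates pooled.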

| Sequence | binding signal |
| --- | --- |
| GATGATTGTTCTCCCAGCTGATGAATTAGGACATTCGAGTAAACAAATTTTCCTAATCTTTCTGTTCAAGCGCCATCTAC | 0.784 RPM ratio (pull-down/input) |
| GATGATTGTTCTCCCAGCTGATGAATTCTATTTGTCGAGTAAACAAATTTTCCTAATCTTTCTGTTCAAGCGCCATCTAC | 5.87 RPM ratio (pull-down/input) |
| GATGATTGTTCTCCCAGCTGATGAATTTTATGTATCGAGTAAACAAATTTTCCTAATCTTTCTGTTCAAGCGCCATCTAC | 3.53 RPM ratio (pull-down/input) |
| GATGATTGTTCTCCCAGCTGATGAATTTGTTTAGTCGAGTAAACAAATTTTCCTAATCTTTCTGTTCAAGCGCCATCTAC | 7.22 RPM ratio (pull-down/input) |
| GATGATTGTTCTCCCAGCTGATGAATTGCTGCATTCGAGTAAACAAATTTTCCTAATCTTTCTGTTCAAGCGCCATCTAC | 6.8 RPM ratio (pull-down/input) |
| GATGATTGTTCTCCCAGCTGATGAATTTCGGAGGTCGAGTAAACAAATTTTCCTAATCTTTCTGTTCAAGCGCCATCTAC | 0.25 RPM ratio (pull-down/input) |
| GATGATTGTTCTCCCAGCTGATGAATTCAACAACTCGAGTAAACAAATTTTCCTAATCTTTCTGTTCAAGCGCCATCTAC | 0.576 RPM ratio (pull-down/input) |
| GATGATTGTTCTCCCAGCTGATGAATTTATGATGTCGAGTAAACAAATTTTCCTAATCTTTCTGTTCAAGCGCCATCTAC | 3.91 RPM ratio (pull-down/input) |
| GATGATTGTTCTCCCAGCTGATGAATTAGCTGCTTCGAGTAAACAAATTTTCCTAATCTTTCTGTTCAAGCGCCATCTAC | 0.674 RPM ratio (pull-down/input) |
| GATGATTGTTCTCCCAGCTGATGAATTGTATATCTCGAGTAAACAAATTTTCCTAATCTTTCTGTTCAAGCGCCATCTAC | 3.03 RPM ratio (pull-down/input) |
| GATGATTGTTCTCCCAGCTGATGAATTCAATAGCTCGAGTAAACAAATTTTCCTAATCTTTCTGTTCAAGCGCCATCTAC | 0.877 RPM ratio (pull-down/input) |
| GATGATTGTTCTCCCAGCTGATGAATTGCATCAATCGAGTAAACAAATTTTCCTAATCTTTCTGTTCAAGCGCCATCTAC | 3.31 RPM ratio (pull-down/input) |
| GATGATTGTTCTCCCAGCTGATGAATTAGTCCGTTCGAGTAAACAAATTTTCCTAATCTTTCTGTTCAAGCGCCATCTAC | 0.434 RPM ratio (pull-down/input) |
| GATGATTGTTCTCCCAGCTGATGAATTCACAGCATCGAGTAAACAAATTTTCCTAATCTTTCTGTTCAAGCGCCATCTAC | 0.801 RPM ratio (pull-down/input) |
| GATGATTGTTCTCCCAGCTGATGAATTATATCTGTCGAGTAAACAAATTTTCCTAATCTTTCTGTTCAAGCGCCATCTAC | 0.544 RPM ratio (pull-down/input) |
| GATGATTGTTCTCCCAGCTGATGAATTATGCTGTTCGAGTAAACAAATTTTCCTAATCTTTCTGTTCAAGCGCCATCTAC | 3.42 RPM ratio (pull-down/input) |
| GATGATTGTTCTCCCAGCTGATGAATTACCCTGATCGAGTAAACAAATTTTCCTAATCTTTCTGTTCAAGCGCCATCTAC | 0.253 RPM ratio (pull-down/input) |

| Sequence | binding signal |
| --- | --- |
| GATGATTGTTCTCCCAGCTGATGAATTGGGCATTTCGAGTAAACAAATTTTCCTAATCTTTCTGTTCAAGCGCCATCTAC | 5.5 RPM ratio (pull-down/input) |
| GATGATTGTTCTCCCAGCTGATGAATTTGTTTCGTCGAGTAAACAAATTTTCCTAATCTTTCTGTTCAAGCGCCATCTAC | 5.96 RPM ratio (pull-down/input) |
| GATGATTGTTCTCCCAGCTGATGAATTCTTTACGTCGAGTAAACAAATTTTCCTAATCTTTCTGTTCAAGCGCCATCTAC | 0.372 RPM ratio (pull-down/input) |
| GATGATTGTTCTCCCAGCTGATGAATTTACAGGATCGAGTAAACAAATTTTCCTAATCTTTCTGTTCAAGCGCCATCTAC | 0.329 RPM ratio (pull-down/input) |
| GATGATTGTTCTCCCAGCTGATGAATTGTGTATATCGAGTAAACAAATTTTCCTAATCTTTCTGTTCAAGCGCCATCTAC | 6.5 RPM ratio (pull-down/input) |
| GATGATTGTTCTCCCAGCTGATGAATTGCTACCGTCGAGTAAACAAATTTTCCTAATCTTTCTGTTCAAGCGCCATCTAC | 0.615 RPM ratio (pull-down/input) |
| GATGATTGTTCTCCCAGCTGATGAATTGTTCGCATCGAGTAAACAAATTTTCCTAATCTTTCTGTTCAAGCGCCATCTAC | 1.1 RPM ratio (pull-down/input) |
| GATGATTGTTCTCCCAGCTGATGAATTTGGATACTCGAGTAAACAAATTTTCCTAATCTTTCTGTTCAAGCGCCATCTAC | 1.85 RPM ratio (pull-down/input) |
| GATGATTGTTCTCCCAGCTGATGAATTGCTTTCATCGAGTAAACAAATTTTCCTAATCTTTCTGTTCAAGCGCCATCTAC | 1.04 RPM ratio (pull-down/input) |
| GATGATTGTTCTCCCAGCTGATGAATTGTGTTTTTCGAGTAAACAAATTTTCCTAATCTTTCTGTTCAAGCGCCATCTAC | 6.66 RPM ratio (pull-down/input) |
| GATGATTGTTCTCCCAGCTGATGAATTTGATGACTCGAGTAAACAAATTTTCCTAATCTTTCTGTTCAAGCGCCATCTAC | 3.97 RPM ratio (pull-down/input) |
| GATGATTGTTCTCCCAGCTGATGAATTAGGATGGTCGAGTAAACAAATTTTCCTAATCTTTCTGTTCAAGCGCCATCTAC | 0.492 RPM ratio (pull-down/input) |
| GATGATTGTTCTCCCAGCTGATGAATTGGTTTGGTCGAGTAAACAAATTTTCCTAATCTTTCTGTTCAAGCGCCATCTAC | 3.6 RPM ratio (pull-down/input) |
| GATGATTGTTCTCCCAGCTGATGAATTGTTTATTTCGAGTAAACAAATTTTCCTAATCTTTCTGTTCAAGCGCCATCTAC | 6.99 RPM ratio (pull-down/input) |
| GATGATTGTTCTCCCAGCTGATGAATTCGTAGCATCGAGTAAACAAATTTTCCTAATCTTTCTGTTCAAGCGCCATCTAC | 1.31 RPM ratio (pull-down/input) |
| GATGATTGTTCTCCCAGCTGATGAATTACGTTGGTCGAGTAAACAAATTTTCCTAATCTTTCTGTTCAAGCGCCATCTAC | 1.3 RPM ratio (pull-down/input) |
| GATGATTGTTCTCCCAGCTGATGAATTTTTTTGCTCGAGTAAACAAATTTTCCTAATCTTTCTGTTCAAGCGCCATCTAC | 0.366 RPM ratio (pull-down/input) |
